MITF inh: MITF inhibitors, primary screen, biochemical, AlphaScreen, human; Microphthalmia-associated transcription factor (Homo sapiens), O75030; AlphaScreen MITF homodimerization, bead proximity signal; inhibition, % at 2.6 µM; hit rate 0.91% among 650,000; AID 1259374, 2018; in the data active = inhibition above about 50%;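 note: 0% = vehicle wells with protein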
Target sequence (O75030 whole entry, looked up): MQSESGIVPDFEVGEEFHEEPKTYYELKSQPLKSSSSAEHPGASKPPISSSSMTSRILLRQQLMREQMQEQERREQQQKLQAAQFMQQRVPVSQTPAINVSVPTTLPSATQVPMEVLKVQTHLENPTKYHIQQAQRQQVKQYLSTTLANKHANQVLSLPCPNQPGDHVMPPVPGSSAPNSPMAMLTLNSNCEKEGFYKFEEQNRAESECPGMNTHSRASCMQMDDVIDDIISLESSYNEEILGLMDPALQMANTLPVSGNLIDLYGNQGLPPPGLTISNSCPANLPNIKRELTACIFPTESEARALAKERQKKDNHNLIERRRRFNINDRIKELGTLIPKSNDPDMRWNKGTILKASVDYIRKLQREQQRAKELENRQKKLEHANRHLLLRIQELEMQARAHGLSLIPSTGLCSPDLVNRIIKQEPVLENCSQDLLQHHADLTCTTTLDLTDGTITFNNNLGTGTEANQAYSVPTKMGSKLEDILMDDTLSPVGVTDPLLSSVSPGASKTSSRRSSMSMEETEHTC
FBW7 activator: FBW7 E3 ligase activators, primary screen, biochemical, AlphaScreen, human | normalized activity (activation), % at 26.1 µM | AID 1259310, 2017 | F-box/WD repeat-containing protein 7 (Homo sapiens), Q969H0 | AlphaScreen FBW7–phospho-cyclin E peptide binding, activator screen | hit rate 0.13% among 650,000; in the data active = normalized activity above about 1.9%;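 note: purified mutant Fbw7 with reduced substrate affinity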
GPR151 ag: activators of human GPR151, primary screen, cell-based, PathHunter beta-arrestin, luminescence. hit rate 1% among 650,000. activation, % at 11.2 µM. PathHunter beta-arrestin GPR151 cells; in the data active = activation above about 4.9%;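 note: 0% = median of compound wells and 100% = cells with positive control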
TEAD-YAP inh: TEAD-YAP interaction inhibition, primary screen, TEAD-YAP interaction inhibitor project, luminescence, HEK-TIYL cells. TEAD-Gal4/YAP UAS-luciferase luminescence. inhibition, % at 9.12 µM. hit rate 1.4% among 640,000; in the data active = inhibition above about 32%;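 note: 0% = median of test compound wells and 100% = reference inhibitor wells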
* hit, by the source's call; . = not tested or not shown. Rows were chosen to be rich in hits. Some 3.4% of all compounds tested hit in one or more screens of this group.

SMILES | MITF inh | FBW7 activator | GPR151 ag | TEAD-YAP inh
COc1ccc(OCCn2c(-c3ccc(Cl)cc3)nc3ccccc3c2=O)cc1 | -3 | 0 | -1 | -10
Cc1ccc(-n2c(O)c(C=Nc3ccc(S(N)(=O)=O)cc3)c3ccccc3c2=O)cc1C | 1 | 0 | -1 | 80*
Oc1ccc(CCNc2ncnc3nc(-c4csc5ccccc45)[nH]c23)cc1 | -1 | 0 | 3 | 23
O=C(Nc1cccc(-c2nc3ccccc3[nH]2)c1)c1cccc2nccnc12 | 1 | 0 | 2 | 34*
O=C(NCC(=O)N1CCN(c2ccccc2)CC1)c1ccccc1F | -7 | 0 | 0 | -29
CC(=O)Nc1ccc(Nc2nc(NC3CCC(O)CC3)nc3c2ncn3C(C)C)cc1 (stereo not drawn) | -3 | 0 | -3 | 6
O=[N+]([O-])c1ccc(N2CCCC2)cc1NN=C1C2CC3CC1CC(O)(C3)C2 | -6 | 0 | 2 | -6
COc1ccc2c(c1)c1c3n2CCN(Cc2ccccc2)C3=[N+](C)CC1 | 1 | 0 | 3 | 42*
CC1CCC(C(C)C)C(OC(=O)Cn2c(-c3ccc(Cl)cc3)[n+](C)c3ccccc32)C1 (stereo not drawn) | -3 | 0 | 4 | 45*
COc1ccc(-c2noc(CN3CCCN(c4ccc(F)cc4)CC3)n2)c(OC)c1OC | 6 | 0 | 0 | -16
COc1ccc2cc(-c3nc4ccccc4[nH]3)c(=Nc3cccc(C(F)(F)F)c3)oc2c1 | -9 | 0 | -3 | 72*
O=C1NC(=O)C(CCCc2ccccc2)(C2CCN(C(=O)Cc3cccs3)CC2)N1 (stereo not drawn) | -18 | 0 | 0 | 6
O=C(CSc1nc2[nH]ncc2c(=O)n1-c1ccccc1)Nc1ccc2c(c1)OCCO2 | 7 | 0 | 0 | 50*
O=C(Cc1ccc2c(c1)OCO2)Nc1cc(Nc2ccccc2-c2ncn[nH]2)c(Cl)cn1 | 13 | 1 | 0 | 64*
CCOC(=O)c1c(-c2ccccc2)oc2ccc(NS(=O)(=O)c3ccc(OC)cc3)cc12 | -4 | 0 | 4 | 57*
COc1ccc(-c2csc3ncnc(Cl)c23)cc1OC | 13 | 2 | 1 | 34*
COc1ccccc1-n1c(C)cc(/C=C2\C(=N)N3N=CSC3=NC2=O)c1C | 20 | 0 | 1 | 75*
Cn1cc(-c2ccc3cnc(Nc4ccc(-n5cnc(N6CCOCC6)n5)cc4)nc3c2)cn1 | 10 | 0 | 2 | 96*
CN(C)c1ccc(/C=C/c2sc3ccc4ccccc4c3[n+]2C)cc1 | 18 | 0 | -1 | 53*
COc1ccccc1-n1c(SCC(=O)Nc2nc(C)cs2)nnc1-c1cccnc1 | 11 | 0 | -1 | 53*
O=C(c1ccc([N+](=O)[O-])cc1)N1CCCCCC1 | -2 | 0 | 2 | 13
CCCCCOC(=O)CSc1nc(N)c2c3c(sc2n1)CCCC3 | 1 | 0 | -1 | -5
Cc1ccc(C(Nc2cc(Cl)ncn2)C(F)(F)F)cc1 (stereo not drawn) | 3 | 1 | 1 | 34*
COc1cc(Nc2ncc(C)c(Nc3ccccc3)n2)cc(OC)c1OC | -3 | 0 | 4 | 34*
Cc1cc(NC(=S)N(Cc2ccccc2)Cc2cccs2)ccc1Cl | 9 | 0 | 0 | 44*
SMILES | MITF inh | FBW7 activator | GPR151 ag | TEAD-YAP inh
O=C1OC(Nc2nc(-c3cccc(Br)c3)cs2)c2ccccc21 (stereo not drawn) | 6 | 0 | 3 | -23
O=S1(=O)CC2N=C(Nc3ccccc3Cl)SC2C1 (stereo not drawn) | 6 | 0 | 0 | 13
Cc1nn2cc(-c3cccc([N+](=O)[O-])c3)cc2c2c(C)n(C)c(C)c12 | 8 | 0 | 2 | 0
c1ccc2[nH]c(CNc3nc(N4CCOCC4)nc4c3ncn4C3CCCCC3)nc2c1 | 0 | 0 | 0 | 74*
CN=c1scc(-c2ccccc2Br)n1/N=C/c1ccc(O)cc1O | 6 | 0 | -3 | 96*
CCOc1ccccc1NC(=O)CSc1nc2ccc(OC)cc2cc1C#N | -5 | 0 | 0 | 48*
COc1cc(C(=O)Oc2ccc3c(=O)c(Oc4cc(C)cc(C)c4)coc3c2)cc(OC)c1OC | 3 | 0 | 1 | 2
CC(=O)c1ccc(N=Nc2c(C)[nH][nH]c2=O)cc1 | 0 | 0 | -6 | -21
O=C(NC12CC3CC(CC(C3)C1)C2)c1cc([N+](=O)[O-])ccc1Cl | 11 | 0 | -1 | 20
Cc1ncc(CO)c(/C=N/NC(=O)c2cc3c(s2)CCCC3)c1O | 29 | -1 | -1 | 40*
Cc1ccc(-n2nc(C)c(C3(O)C(=O)N(CCC(C)C)c4ccccc43)c2N)cc1 (stereo not drawn) | 25 | 0 | -1 | -3
Cc1ccc(-n2nc3c(c2NC(=O)C2CCCC2)CSC3)c(C)c1 | 17 | 1.9* | 1 | 4
O=C1C(C=Nc2ccc3c(c2)CCC3)=C(O)c2ccccc21 | 2 | 0 | 0 | 49*
N#Cc1c(NC(=O)CSc2ncn[nH]2)sc2c1CCCCC2 | -5 | 0 | -5 | 68*
COc1cc(CN2CCc3nncn3CC2)cc2c1OCO2 | 0 | 0 | 2 | 6
CCCCC[C@H](O)/C=C/[C@H]1C(=O)C[C@H](O)[C@@H]1C/C=C\CCCC(=O)NC(CO)CO | -8 | . | 3 | .
Oc1c(C(c2ccccc2)N2CCOCC2)ccc2cccnc12 (stereo not drawn) | 12 | -1 | 0 | 87*
COc1cccc(NC(=O)c2cnc(N3CCN(c4ccccn4)CC3)c3ccccc23)c1 | -4 | 0 | 1 | 62*
CNc1c(-c2nc(-c3ccc(OC)cc3)n[nH]2)nnn1Cc1ccccc1Cl | 13 | 0 | 1 | 46*
Cc1cccc(N=C2NC(=O)/C(=C\c3ccc(N(C)C)cc3)S2)c1 | 6 | 1 | 0 | 42*
CC1=NN(C(N)=S)C(=O)C1N=Nc1ccccc1C (stereo not drawn) | 9 | -1 | -5 | -15
CC(=O)Nc1ccc(NC(=O)c2ccc3nc(-c4cccc(C(C)=O)c4)sc3c2)cc1 | -17 | 0 | -1 | 1
Cc1ccc(C)c(Nc2cc(C)nc(-c3ccccc3O)n2)c1 | -10 | 0 | 0 | 41*
CCOc1ccccc1OCCN1CCOCC1 | 3 | 0 | 0 | 1
COc1cccc(S(=O)(=O)N2CCC(c3nc(-c4ccccc4)no3)CC2)c1 | 2 | 0 | 0 | 2
SMILES | MITF inh | FBW7 activator | GPR151 ag | TEAD-YAP inh
O=c1c2ccccc2ncn1Cc1ccccc1Cn1cnc2ccccc2c1=O | 12 | 0 | 0 | 6
CCN(CC)c1ccc(N/C(N)=N/c2nc(C)cc(C)n2)cc1 (tested in a mixture with another compound) | 17 | 0 | 1 | 58*
NC(C(=O)Nc1ccc(-c2ccncn2)cc1)c1ccc(Cl)cc1 (stereo not drawn) | 25 | 0 | 0 | -4
CC1CCN(Cc2cc(Cl)c3cccnc3c2O)CC1 | 43 | -1 | 4 | 46*
O=C(Nc1ccc(Oc2ccccc2)cc1)c1ccc(F)c(S(=O)(=O)N2CCC3(CC2)OCCO3)c1 | 22 | 0 | -1 | 61*
CCOc1cc(C2NC(=S)NC(C)=C2C(=O)OC)ccc1OCc1ccccc1 (stereo not drawn) | 2 | 0 | 0 | 0
